# Results as given in the supplement of paper PMC5662767.
# Where a name gives a salt, the structure may show the parent alone.
# Tested on: Drosophila S2 cl14 SmoIP sensor cells
# Experiment: normalized SmoIP GFP fluorescence (untreated unstimulated = 0%, untreated Hh-stimulated = 100%); higher = more Smo activation sensor fluorescence
# Settings: stimulation: Hh conditioned medium (+Hh); compound concentration: 2 uM; 24 h
# 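Further: flow cytometry read-out as median GFP intensity of gated cells, compounds added 30 min before Hh-conditioned or mock medium, mock-treated cells serving as unstimulated baseline.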
row,SMILES,normalized SmoIP GFP fluorescence [%]
1,O=C(O)COCCN1CCN(C(c2ccccc2)c2ccc(Cl)cc2)CC1 (centres undefined) [Cetirizine-di-hcl],90.4
2,CCC(C)(Oc1ccc(C2(c3ccc(OC(C)(CC)C(=O)O)cc3)CCCCC2)cc1)C(=O)O (centres undefined) [clinofibrate],131
3,c1ccc(-c2[nH]ncc2-c2ccnc3ccccc23)nc1,101
4,COc1ccc(COc2cc3oc(=O)c4cc(C(C)O)ccc4c3cc2OC)cc1 (centres undefined) [Palomid-529-P529],134
5,Nc1nc(N)c2nc(-c3ccccc3)c(N)nc2n1 [triamterene],104
6,C[C@H]1COC2=C1C(=O)C(=O)c1c2ccc2c1CCCC2(C)C [Cryptotanshinone],115
7,CCC(=O)Nc1cccc(Oc2nc(Nc3ccc(N4CCN(C)CC4)cc3OC)ncc2Cl)c1,73.7
8,CC(=O)OCC[N+](C)(C)C [Acetylcholine-chloride],104
9,COc1ccc(NS(=O)(=O)c2sc3ccc(Cl)cc3c2C)cc1N1CCNCC1,108
10,O=C(c1ccc(Nc2nccc(-c3cc4ccccc4s3)n2)cc1)N1CCC(N2CCCC2)CC1,106
11,CN1CCC(=C2c3ccccc3CC(=O)c3sccc32)CC1 [ketotifen-fumarate-zaditor],118
12,CN(NC(=O)CC(=O)NN(C)C(=S)c1ccccc1)C(=S)c1ccccc1 [Elesclomol],145
13,C[C@H](NC(=O)[C@@H](O)c1cc(F)cc(F)c1)C(=O)N[C@@H]1C(=O)N(C)c2ccccc2-c2ccccc21,145
14,N#Cc1ccc(C(c2ccc(C#N)cc2)n2cncn2)cc1 [Letrozole],98.8
